From PubChem
This is a sample that favours compounds with a hit; in the whole collection about 3.4% have one here.
GPR151 activ – activators of human GPR151, primary screen, cell-based, PathHunter beta-arrestin, luminescence; activation, % at 11.2 µM; AID 1508602, 2020; G-protein coupled receptor 151 (Homo sapiens), Q8TDV0; PathHunter beta-arrestin GPR151 cells; 650,000 compounds, 1% hits; in the data active = activation above about 4.9%;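 also: 0% = median of compound wells and 100% = cells with positive control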
TEAD-YAP block – TEAD-YAP interaction inhibition, primary screen, TEAD-YAP interaction inhibitor project, luminescence, HEK-TIYL cells; AID 1259422, 2018; TEAD-Gal4/YAP UAS-luciferase luminescence; inhibition, % at 9.12 µM; 640,000 compounds, 1.4% hits; in the data active = inhibition above about 32%;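 also: 0% = median of test compound wells and 100% = reference inhibitor wells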
MITF inh – MITF inhibitors, primary screen, biochemical, AlphaScreen, human; AID 1259374, 2018; AlphaScreen MITF homodimerization, bead proximity signal; Microphthalmia-associated transcription factor (Homo sapiens), O75030; inhibition, % at 2.6 µM; 650,000 compounds, 0.91% hits; in the data active = inhibition above about 50%;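 also: 0% = vehicle wells with protein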
Target sequence (O75030 whole entry, looked up): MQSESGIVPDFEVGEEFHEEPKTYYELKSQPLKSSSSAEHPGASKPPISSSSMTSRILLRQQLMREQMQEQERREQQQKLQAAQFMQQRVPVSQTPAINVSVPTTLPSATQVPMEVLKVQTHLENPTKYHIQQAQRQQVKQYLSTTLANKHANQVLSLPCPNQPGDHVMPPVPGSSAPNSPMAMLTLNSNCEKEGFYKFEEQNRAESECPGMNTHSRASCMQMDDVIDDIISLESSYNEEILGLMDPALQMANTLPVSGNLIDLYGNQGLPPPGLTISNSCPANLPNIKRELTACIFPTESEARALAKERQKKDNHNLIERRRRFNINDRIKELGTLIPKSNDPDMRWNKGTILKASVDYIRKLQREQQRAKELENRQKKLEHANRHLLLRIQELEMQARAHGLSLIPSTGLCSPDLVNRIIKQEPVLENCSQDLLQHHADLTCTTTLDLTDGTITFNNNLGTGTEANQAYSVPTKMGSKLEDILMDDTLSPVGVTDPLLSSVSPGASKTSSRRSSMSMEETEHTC
FBW7 act – FBW7 E3 ligase activators, primary screen, biochemical, AlphaScreen, human; AlphaScreen FBW7–phospho-cyclin E peptide binding, activator screen; AID 1259310, 2017; F-box/WD repeat-containing protein 7 (Homo sapiens), Q969H0; normalized activity (activation), % at 26.1 µM; 650,000 compounds, 0.13% hits; in the data active = normalized activity above about 1.9%;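 also: purified mutant Fbw7 with reduced substrate affinity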
* = called active by the depositor; ! = a repeat was not active.

SMILES	GPR151 activ	TEAD-YAP block	MITF inh	FBW7 act
Cc1ccc(-c2cccc3cnc(Nc4ccc(-n5cnc(-c6ccccn6)n5)cc4)nc23)cn1	0	28	28	5.7*
CC(C)(C)C(=O)N1CCc2c(nc(N3CCCCC3)[nH]c2=O)C1	1	4	9	0
COc1cc(OC)cc(C(=O)N/N=C\c2ccc(OCC(N)=O)cc2)c1	0	56*	8	0
Cc1ccc(C)c(S(=O)(=O)Nc2ccc3scnc3c2)c1	1	39*	14	0
COC(=O)C1C(c2ccc(C)cc2)c2c([nH][nH]c2=O)CC1(C)O (centres undefined)	1	8	2	0
c1ccc(CN2CCC(NCc3ccc(N4CCOCC4)cc3)CC2)cc1	1	-6	68*	0
COc1cccc(C(=O)N2CCN(Cc3cccc4ccccc34)CC2)c1	1	1	33	0
CC1Sc2cc(S(=O)(=O)CCC(=O)NCc3cccs3)ccc2NC1=O (centres undefined)	0	5	-6	0
Clc1cccc(/C=N/Nc2ncnc3nc[nH]c23)c1	-5	58*	4	0
CCCCCCSC1=C(C#N)C(c2ccc(OC)cc2)CC(=O)N1 (centres undefined)	-1	5	2	0
COC(=O)c1ccccc1NC(=O)NNC(=O)c1csc(C)c1-c1ccc(C)cc1	2	33*	1	0
Cc1ccc2c(c1)-c1onc(C(=O)NCc3ccc4c(c3)OCO4)c1CO2	-3	5	8	1
CCN(CC)c1ccc(C(NC(=O)C(C)C)c2cc(Cl)c3cccnc3c2O)cc1 (centres undefined)	-2	1	8	0
CCOc1ccc(Nc2nc(-c3c(C)nc4cc(C)ccn34)cs2)cc1	2	67*	0	0
COc1cccc(NC(=O)c2ccc(NCc3ccccc3OC)c([N+](=O)[O-])c2)c1	1	49*	2	0
COc1ccc(OC)c(Nc2cc(C)nc3ccccc23)c1	0	37*	-3	0
Cc1ccc(C(C)(C)C)c(OCC(=O)Nc2nccs2)c1	-1	50*	11	0
Cc1ccccc1NC(=O)/C(Cl)=C(\Cl)S(=O)(=O)C(C)C	-1	52*	-15	0
CCCCOc1ccccc1/C=C1/SC(N2CCOCC2)=NC1=O	-1	41*	-4	0
C=CCN1C(=O)C(=O)c2cc(Br)ccc21	0	62*	16	0
Oc1cccc(-c2cnc3ccc(NC4CCOCC4)nn23)c1	0	33*	9	2.2*
COc1ccc(-n2ncc3c(Nc4cccc(Cl)c4)ncnc32)cc1	2	-4	4	0
CCOCCCN1C(=O)CN(C2CCCCCC2)C(=O)C1c1ccccc1F (centres undefined)	0	6	-2	0
O=C(NCc1nnc(SCc2ccccc2F)o1)c1ccc(F)cc1	1	61*	3	0
O=C(O)c1cccc(COc2ccc3ccccc3c2)c1	-13	86*	-26	0
SMILES	GPR151 activ	TEAD-YAP block	MITF inh	FBW7 act
O=C(NCCCn1ccnc1)C(Cl)Cl	0	11	10	0
CCCc1cc2c(=O)c(-c3ccc4c(c3)OCO4)c(CC)oc2cc1O	2	10	-8	0
O=C(Nc1ccc(-c2nc3ccccc3o2)c(O)c1)c1cc(Br)ccc1Cl	0	-8	20	1
COc1ccc(OC)c(S(=O)(=O)Oc2cc(C)ccc2C)c1	0	1	3	0
COc1ccccc1/C=C1/SC(=S)N(CCCC(=O)O)C1=O	1	46*	-1	0
CC(C)n1c(NCCCN2CCCC2=O)nc2c(Nc3ccccc3)ncnc21	-8	35*	-6	0
Cc1sc2ncnc(SCc3cc(=O)oc4cc(O)c(O)cc34)c2c1C	-2	9	64*	0
O=C(c1cccc2ccccc12)N1CCN(C/C=C/c2ccccc2)CC1	-1	1	12	0
COc1ccc(C)cc1S(=O)(=O)N1CCN(c2ccc(-c3ccncc3)nn2)CC1	-2	1	8	0
O=c1oc2c(O)c(O)cc3c(=O)oc4c(O)c(O)cc1c4c23	0	-3	94*!	0
Cc1ccc(C(=O)Cn2c(=O)n(Cc3cccnc3)c(=O)c3ncccc32)c(C)c1	-2	-13	-12	0
CCN1/C(=C/C(C)=O)Sc2ccc(OC)cc21	-1	32*!	18	0
N#Cc1ccccc1NC(=O)Cn1ncc(Cl)c(Cl)c1=O	-1	55*	10	0
CCOc1ccc(Nc2nc(-c3c(C)nc4ncccn34)cs2)cc1	1	58*	-6	0
Cc1cc(-c2nc(Nc3ccc(-n4cnc(N5CCOCC5)n4)cc3)ncc2Cl)no1	1	39*	11	-1
CCCc1nnc(SCc2ccc(Cl)cc2)n1N	1	-1	-4	0
CCOc1cc(CN2CCN(Cc3cccc(F)c3)CC2)ccc1OC	0	3	43	0
CCCOC(=O)C1=C(C)N(CC)C(=O)NC1c1ccccc1[N+](=O)[O-] (centres undefined)	0	12	6	2.5*
CC(C)(C)N(/N=C/c1ccccc1)C(=O)c1ccccc1	0	-1	4	0
COc1cncc(-c2cnc3ccc(NC4CCOCC4)nn23)c1	1	42*	11	0
C[n+]1ccccc1NCCCN1CCOCC1	-1	3	-4	3.8*
COc1ccc(C(=O)NC(=S)NC2CCS(=O)(=O)C2)cc1 (centres undefined)	0	2	38	0
N#CC1=C(N)C(C#N)(C#N)C(c2ccccc2F)C2CN(Cc3ccccc3)CC=C12 (centres undefined)	1	4	8	0
CN(C)c1ccc(C2C(C#N)=C(N)N(c3ccc(Cl)cc3)C3=C2C(=O)CCC3)cc1 (centres undefined)	1	-8	9	0
Cc1c(C(=O)O)[nH]c2c1C(=O)CC(c1ccccc1)C2 (centres undefined)	0	11	8	0
O=C(CC1CCCCC1)Nc1nnc2n1CCS2	1	-4	19	3.1*
O=C(NCc1nnc(SCc2ccccc2)o1)c1ccc(F)cc1	-1	58*	7	0
CCOc1cc(/C=N/NC(=O)c2cccnc2)cc(Br)c1O	-1	3	5	0
N#Cc1cnc(N)c(C#N)c1Nc1ccccc1	-1	38*	4	0
Cc1ccc(C(=O)COC(=O)c2cccc(N3C(=O)C4CC=CC(C)C4C3=O)c2)cc1[N+](=O)[O-] (centres undefined)	-1	-7	15	0
